Compound activity deposited in PubChem by several laboratories.
CYP2C9 act: CYP2C9 (human) activation; P11712; activation factor at 5 µM; AID 1024; 96,000 tested, 1.4% active; recombinant CYP2C9, luciferin-H conversion, luminescence; hits give high values; factor 1 = untreated enzyme, 0 = blocked;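 active means activation factor of 2 or more for CYP2C9 at a 5 µM dose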
CYP2C9 inhib: blocks human cytochrome P450 2C9; P11712; CYP2C9 Supersomes, luciferin-H conversion, luminescence; inhibition, % at 5 µM; 96,000 tested, 20% active;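 active means blocking of liver enzyme CYP2C9 beyond about 50% at 5 µM, limit read from the data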
Cav32 inh: human Cav3.2 channel inhibition, primary screen; O95180; Cav3.2-expressing cells, Fluo-4 calcium fluorescence FDSS; hits give low values; B-score at 10 µM; 100,000 tested, 4% active; AID 449739;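 active means single-dose well whose peak fluorescence ratio is a statistical outlier from its plate by either plate-standardised score or position-corrected B-score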
CYP2C19 inh: inhibitors of human CYP2C19; inhibition, % at 5 µM; 96,000 tested, 21% active; CYP2C19 Supersomes, luciferin-H EGE luminescence, 30 min; AID 778;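 active means CYP2C19 inhibition above a set limit at 5 µM in the primary screen, cut at about 50% in these data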
CYP2C19 act: cytochrome P450 2C19 (human) activation. recombinant CYP2C19, luciferin-H EGE luminescence; hits give high values; 0 = fully inhibited enzyme, 1 = untreated enzyme. activation factor at 5 µM. 96,000 tested, under 10 active;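 active means activation factor of at least 2 at 5 µM in the primary screen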
Each line names hits and unclear results; the compound was inactive in the other large screens. This is a sample that favours compounds with a hit; in the whole collection about 27% have one here.

C=CCc1cccc2cc(C(=O)N(C)C)c(=O)oc12	CYP2C9 act 3
CNC(=O)C1=C(C)Nc2nc3ccccc3n2C1c1cccc(OC)c1 (centres undefined)	none
Cc1ccc(S(=O)(=O)NCC(=O)OCC(=O)NC(=O)c2cccn2C)cc1	none
Cc1ccc(-c2noc(CCC(=O)Nc3cccc(C#N)c3)n2)cc1	Cav32 inh -4.2
O=C(NCc1cccc(Cl)c1)c1cccc(C(F)(F)F)c1	CYP2C19 inh 62
CCOc1ccc(N(C(C)C(=O)NCc2ccco2)S(C)(=O)=O)cc1 (centres undefined)	CYP2C9 inhib 54, CYP2C19 inh 78
NC(=O)CC(NC(=O)Cc1ccc(Br)cc1)c1ccc(N2CCN(c3ccccc3)CC2)c([N+](=O)[O-])c1 (centres undefined)	none (no result: CYP2C9 act, CYP2C9 inhib, CYP2C19 inh, CYP2C19 act)
O=C(C1CCN(CCCc2ccccc2)CC1)N1CCCCC1	none
CC(C)c1ccc(S(=O)(=O)N2CCN(CC(=O)Nc3ccc4c(c3)OCO4)CC2)cc1	Cav32 inh -6.92
CCc1ccccc1N(C(=O)Cn1nnc2ccccc21)C(C(=O)NCCOC)c1ccco1 (centres undefined)	CYP2C9 inhib 56, CYP2C19 inh 61
Cc1ccccc1-c1nc(CN2CCC(C(=O)NCc3cccs3)CC2)c(C)o1	none
Cc1ccc(N(CC(=O)NCCSCc2ccco2)S(=O)(=O)c2ccc(C)cc2)cc1	CYP2C9 inhib 88, Cav32 inh -5.3, CYP2C19 inh 71
Cc1cccc(NCc2nc3ccccc3n2C)c1	none
Cn1c(C(=O)N(Cc2ccccc2)Cc2cccs2)cc2sccc21	CYP2C9 inhib 73.2
CC(C)(C)[C@@H]1C=C(C(=O)N2CCN(Cc3ccc4c(c3)OCO4)CC2)O[C@H](OCc2ccc(CO)cc2)C1	none (no result: CYP2C9 act, CYP2C9 inhib, CYP2C19 inh, CYP2C19 act)
CCC(CC)c1nnc(NC(=O)c2c(-c3ccccc3)noc2C)s1	CYP2C9 inhib 58
CC(C(=O)Nc1ccccc1-c1ccccc1)N1CCCCC1 (centres undefined)	none
COC(=O)c1c(C)[nH]c(C)c1-c1ccccc1Cl	CYP2C19 inh 60.9
COc1ccc(-c2nc(SCC(=O)NCc3ccco3)c(-c3ccccc3)[nH]2)cc1OC	CYP2C9 inhib 64.8, CYP2C19 inh 77.6
CSc1ccc(-c2nc(CSCC(=O)NCCCN3CCOCC3)c(C)o2)cc1	CYP2C19 inh 56
Cc1sc2ncnc(N3CCCCC3C)c2c1C (centres undefined)	CYP2C19 inh 79
CCc1c(C#N)c(SCCC(=O)Nc2ccc(F)cc2)nc2c1C(=O)CC(C)(C)C2	CYP2C9 inhib 97.0, CYP2C19 inh 97.6
CC(=O)c1cccc(NC(=O)C(OC(=O)/C=C/c2ccc3c(c2)OCO3)c2ccccc2)c1 (centres undefined)	CYP2C9 inhib 95, CYP2C19 inh 76
COCCn1c(C)c(C(=O)O)sc1=S	none
C=CCNc1cc(C)oc(=O)c1C(=O)CCC	none
Nc1ccc(O)c(-c2nc3ccccc3s2)c1	none
c1ccc2[nH]c(CN3CCN(c4ncnc5c4oc4ccccc45)CC3)nc2c1	CYP2C9 inhib 55.0
CCOC(=O)CS(=O)(=O)c1ccccc1	none
COc1ccc(S(=O)(=O)Nc2ccc3ccccc3c2)cc1C	CYP2C9 inhib 100, CYP2C19 inh 100
COc1ccc(C(C)=O)cc1CSc1nnc(-c2ccccc2O)n1-c1ccccc1	CYP2C9 inhib 53
COCCNC(=O)CN(C(=O)Cn1nnc2ccccc21)c1ccc(F)c(Cl)c1	CYP2C19 inh 56
O=C(CSc1nnnn1C1CCCC1)N1CCCc2ccccc21	CYP2C19 inh 91.0
Cc1nc(-c2ccccc2)sc1-c1nc(-c2ccncc2)ncc1S(=O)(=O)c1ccccc1	CYP2C9 inhib 95.9, CYP2C19 inh 93.3 (no result: Cav32 inh)
CCC(OC(=O)c1cccs1)C(=O)NC1CCCCC1 (centres undefined)	CYP2C19 inh 75.4
Cc1ccc(-c2noc(C3CCCN(S(=O)(=O)c4ccc(S(=O)(=O)N(C)C)cc4)C3)n2)o1 (centres undefined)	CYP2C9 inhib 82
CC1=C(C(=O)OCCOc2ccccc2)C(c2ccc(C)o2)C2=C(CC(C)(C)CC2=O)N1 (centres undefined)	CYP2C9 inhib 82, Cav32 inh -7.1, CYP2C19 inh 78
Cc1ccc(N=Cc2c(O)n(C)c(=O)n(C)c2=O)nc1	none
COc1cccc(-c2nc(SC)nc3sc(C(=O)NC(C)(C)C)c(N)c23)c1	none (no result: CYP2C9 act, CYP2C9 inhib, CYP2C19 inh, CYP2C19 act)
O=C(NCc1ccco1)C(c1ccccc1)N(C(=O)Cc1cccs1)c1ccccc1 (centres undefined)	none (no result: CYP2C9 act, CYP2C9 inhib, CYP2C19 inh, CYP2C19 act)
Cc1cc(NC(=O)c2cn(C3CCCCC3)c(=O)c3c2c2ccccc2n3C)no1	CYP2C9 inhib 84.4, CYP2C19 inh 59.6
COc1ccc(C/C(=N\O)c2ccc(OC)cc2)cc1	CYP2C9 inhib 58, CYP2C19 inh 57
O=C(Nc1ccncc1)C1c2ccccc2Oc2ccccc21	CYP2C9 inhib 97.7, CYP2C19 inh 96.7
Cn1c(=O)c2c(ncn2CC(=O)OCc2ccccc2)n(C)c1=O	CYP2C9 inhib 63
O=C(Nc1ccc(S(=O)(=O)N2CCc3ccccc32)cc1)c1ccc2c(c1)OCO2	none
Cc1nc2ccccc2n2c(-c3ccccc3)c3c(=O)n(C)c(=O)n(C)c3c12	none
CC1CCc2ccc(F)cc2N1S(=O)(=O)c1cccs1 (centres undefined)	CYP2C19 inh 62 (no result: Cav32 inh)
CC1=NOC2(C1)N(C)c1ccccc1C2(C)C (centres undefined)	CYP2C19 inh 58
Cc1ccc(C2=NOC(C)(c3nnc(-c4ccc(Cl)cc4)o3)C2)cc1 (centres undefined)	none (no result: CYP2C9 act, CYP2C9 inhib, CYP2C19 inh, CYP2C19 act)
CC(=O)c1ccc(S(=O)(=O)N(Cc2cc3cc4c(cc3[nH]c2=O)OCCO4)CC2CCCO2)cc1 (centres undefined)	none
COC(=O)C1=C(C)N=C2SC(C#N)=C(N)N2C1c1ccc(OCc2ccccc2)cc1 (centres undefined)	CYP2C9 inhib 69
CCCCn1c(NC(=O)CC)c(C#N)c2nc3ccccc3nc21	none
COc1cc(OC)c2c(C)cc(=O)oc2c1C(CCN1CCOCC1)c1ccc(N(C)C)cc1 (centres undefined)	none (no result: CYP2C9 act, CYP2C9 inhib, CYP2C19 inh, CYP2C19 act)
CCc1noc(C)c1C(=O)Nc1nc(-c2ccc(Cl)cc2Cl)c(C)s1	none
Cc1nnsc1C(=O)Nc1cccc(Cl)c1Cl	none (no result: CYP2C9 act, CYP2C9 inhib, CYP2C19 inh, CYP2C19 act)
CCOCCCNCc1cccc(OC)c1	none
O=S(=O)(NCCc1ccccn1)c1ccc(F)c(F)c1	CYP2C19 inh 85
Cc1onc(-c2ccccc2Cl)c1C(=O)N1CC(C)OC(C)C1 (centres undefined)	none
CCCCCC(=O)Nc1nc(C)c(-c2csc(Nc3cc(OC)ccc3OC)n2)s1	CYP2C9 inhib 55.1
Cc1ccc(N=C(NO)c2nonc2N)cc1	none
CNc1nc(C)c(C(=O)OCc2ccccc2)s1	CYP2C9 inhib 53.5, CYP2C19 inh 84.8
Cc1cc(CN2CCN(CCC#N)CC2)c(O)c(C2(C)CCCCC2)c1	none
NS(=O)(=O)c1cccnc1Nc1c(Cl)cccc1Cl	CYP2C19 inh 60.2
COC(=O)C(Cc1cncn1COCc1ccccc1)NC(=O)OC(C)(C)C (centres undefined)	none
NC(=O)c1ccsc1NC(=O)COc1ccccc1	CYP2C9 inhib 65
COc1cccc(C2NC(CCSC)(C(=O)O)C3C(=O)N(C(C)C)C(=O)C23)c1O (centres undefined)	none
CCOC(=O)c1cccc(NC(=O)c2cccnc2)c1	none
CCCNC(=S)Nc1ccc(Nc2ccccc2)cc1	none
COc1ccc(OC)c(C(=O)COC(=O)CNC(=O)C2CCCCC2)c1	none
